Screening data (PubChem)
An excerpt weighted towards active compounds, which were near 11% of everything screened.
Coupling enz: counter-screen for Giardia aldolase inhibitors: coupling enzyme system; activity change, negative = inhibition, % at 58.2 µM, hits read low; AID 2472; coupling enzyme system counterscreen, AmpLite Red fluorescence; hit rate 0.67% among 290,000; in the data active = activity change below about -30%
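Fluorescence at 525 nm excitation and 598 nm emission measured inhibition of the coupled detection system without aldolase. Compounds (at 57.5 uM final) were preincubated 10 min at room temperature with coupling enzyme reagent before a 20 min substrate/AmpLite Red step.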
Tau fluor cs: counter-screen for tau fibril formation inhibitors. tau K18 P301L Alexa594 fluorescence, heparin fibrillization. Potency, µM (series often up to 57.7 µM), without a hit: at the highest dose activity change, negative = decrease. hit rate 0.93% among 280,000; also: potency is read from the fitted curve at half-maximal effect; nearly all actives have a fitted effect of over 55% in size
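Human K18 P301L tau (15 uM unlabeled plus 0.24 uM Alexa 594-labeled, final) in 100 mM sodium acetate pH 7 was mixed with compound and 20 uM heparin and incubated 6 hr at 37 C.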
G9a block: G9a (human) methyltransferase inhibition; Q96KQ7; G9a H3K9 monomethylation, AlphaScreen, 2 h; Potency, µM (doses to about 102 µM), without a hit: top-dose activity, negative = inhibition, hits mostly inhibitors; hit rate 8.8% among 350,000; AID 504332; also: potency is read from the fitted curve at half-maximal effect; nearly all actives have a fitted effect of over 75% in size
Target sequence (Q96KQ7 913-1193 limits assumed): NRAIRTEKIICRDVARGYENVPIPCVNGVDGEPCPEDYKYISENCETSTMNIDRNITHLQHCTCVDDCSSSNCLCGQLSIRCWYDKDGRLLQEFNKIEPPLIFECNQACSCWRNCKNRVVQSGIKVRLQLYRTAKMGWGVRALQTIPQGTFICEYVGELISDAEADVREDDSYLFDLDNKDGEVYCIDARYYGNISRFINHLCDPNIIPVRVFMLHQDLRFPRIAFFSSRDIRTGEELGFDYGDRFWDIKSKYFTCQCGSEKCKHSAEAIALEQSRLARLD
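Readings reflect AlphaScreen signal from monomethyl-H3K9 antibody detection. HMT at 20 nM; substrate b-H3K9 500 nM; cofactor SAM 20 uM; 2 h RT reaction; compounds tested as titrations in qHTS with 15 min preincubation.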
Tau FP inhib: tau fibrillization inhibition (FP); Potency, µM (top dose mostly 57.7 µM), for inactives: at the top dose activity, negative = inhibition, hits mostly inhibitors; K18 P301L tau heparin fibrillization, Alexa594 FP, 6 h; P10636; hit rate 0.39% among 280,000; also: potency is read from the fitted curve at half-maximal effect; nearly all actives have a fitted effect of over 55% in size
Target sequence (P10636 561-689 P618L limits assumed): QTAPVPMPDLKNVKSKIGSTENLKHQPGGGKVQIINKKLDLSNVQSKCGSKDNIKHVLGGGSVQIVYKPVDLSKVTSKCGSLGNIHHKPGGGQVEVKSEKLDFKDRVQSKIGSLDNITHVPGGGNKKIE
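K18 P301L tau (15 uM unlabeled/0.24 uM Alexa 594-labeled, final) + compound + heparin 20 uM final; 100 mM NaOAc pH 7; 6 hr 37 C; ThT 30 uM final added, 1 hr RT; FP ex 555/em 632 nm.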
Tau fibril ThT: tau fibrillization inhibition (ThT binding) | recombinant tau K18 P301L (four-repeat tau fragment), heparin-induced fibrillization, ThT fluorescence | hit rate 2.1% among 270,000 | Potency, µM (series often up to 57.4 µM), without a hit: top-dose activity, negative = inhibition, usual class: inhibitors | P10636; also: potency is read from the fitted curve at half-maximal effect; nearly all actives have a fitted effect of over 55% in size
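Recombinant human tau K18 fragment […] carrying P301L, 15 uM unlabeled plus 0.24 uM Alexa 594-labeled, was fibrillized with 20 uM heparin in 100 mM sodium acetate pH 7 for 6 hr at 37 C; 30 uM ThT fluorescence read after 1 hr.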
Sfp inh: Sfp phosphopantetheinyl transferase inhibition | AID 1490 | Biochemical Sfp PPTase activity, qHTS | Potency, µM, for the others: largest response in the series, negative = inhibition, hits mostly inhibitors | hit rate 3.5% among 310,000;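 also: the enzyme is Sfp with the accession as filed and its product quenches rhodamine fluorescence; potency is read from the fitted curve at half-maximal effect; 0% = enzyme reaction without inhibitor and -100% = no enzyme wells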
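With Hepes-Na pH 7.6 buffer containing 10 mM MgCl2, Sfp (15 nM) modified BHQ-2-YbbR (12.5 uM) using rhodamine-CoA (5 uM). Two reads 30 minutes apart at 525/598 nm yielded each well's rate.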
An asterisk follows results filed as active; ? = inconclusive; . = not tested or not shown; [ ] = dose if it differs, or a comment. Unless noted, calls follow the shape of the dose curve; as a rule, active = well fitted curve in the direction sought with a large enough effect; inconclusive = small, poorly fitted or top-dose-only effect, or another doubt; inactive = no such curve, though single readings can be large; an effect the other way counts as inactive or inconclusive. Unless noted, % is scaled to controls: 0 for no effect and ±100 for the full control effect.

SMILES	Coupling enz	Tau fluor cs	G9a block	Tau FP inhib	Tau fibril ThT	Sfp inh
C[N+](C)(C)CC(=O)Nc1ccc(Cl)cc1C(=O)c1ccccc1	3	-3%	?	5%	1%	0%
O=C1NC(=O)N(CCNc2ncc(C(F)(F)F)cc2Cl)C(=O)C1Cc1ccc(Cl)cc1 (configuration not stated)	13	-16%	50µM*	?	?	?
C[C@@]12CC[C@H](O)C[C@@H]1CC[C@H]1[C@@H]2C[C@@H](O)[C@]2(C)[C@@H](C3=CC(=O)OC3)CC[C@]12O	0	.	10%[21.5 µM]	.	.	-5%
COc1ccc(/C=C2/C(=O)NC(=O)N(c3ccc(C)c(C)c3)C2=O)cc1CN1C(=O)c2ccccc2C1=O	7	-5%	11µM*	4%	?	40µM*
CCC[C@@H]1CC2=CC(=O)CC[C@]2(C)[C@@H]2CC[C@@]3(C)[C@H](CC[C@]3(O)CCC(=O)O)[C@H]12	8	3%	.	7%	0%	35%
Cc1cccc(N2C(=O)NC(=O)/C(=C\c3cc(C)n(-c4sc5c(c4C#N)CCCC5)c3C)C2=O)c1C	1	-17%	16µM*	?	?	35µM*
Cc1cccc(NC(=O)N[C@@H]2N=C(c3ccccc3)c3ccccc3N(CC(=O)c3ccccc3C)C2=O)c1	1	-19%	.	?	-11%	12%
O=C1C(Cl)=C(N2CCOCC2)C(=O)N1c1ccccc1F	2	.	35µM*	.	.	9%
[S]=[Sb][S][Sb]=[S]	.	.	-28%[12.7 µM]	.	.	28%
CCN1C[C@]2(COC)CC[C@H](OC)[C@@]34C5C[C@@H]6[C@@H](OC)C[C@@]7(OCO[C@@]7([C@@H](O)C23)[C@@H]14)C5[C@H]6OC (some centres not stated)	.	3%	48%[59 µM]	-1%	3%	7%
Fc1ccc(CN2CCN(c3ccc(Cl)cc3)CC2)cc1	1	-28%	-32%	-6%	?	4%
CN1CCN(S(=O)(=O)c2cccc(C(=O)N3CCN(c4ccccc4F)CC3)c2)CC1	.	.	2µM*	.	.	.
O=c1[nH]c(O)c(C=Nc2ccccc2Oc2ccccc2)c(=O)[nH]1	0	-3%	2%	-12%	-7%	-6%
Cc1ccccc1N1C(=O)CC(=O)NC1=O	4	-28%	45µM*	?	16µM*	56µM*
CCN1CCN(C(=O)Cc2c(C)n(C(=O)c3ccc(Cl)cc3)c3ccc(OC)cc23)CC1	-1	-5%	50µM*	4%	-1%	-12%
CCCCCCNC(=O)N[C@@H](Cc1ccc(O)cc1)C(=O)NCCC[C@H]1CN2C(=NC[C@H]2C)N1CC1CCC1	0	3%	?	-4%	3%	9%
CC[C@@]1(O)CC(O)c2c(cc3c(c2O)C(=O)c2c(O)ccc(O)c2C3=O)C1C(=O)OC (some centres not stated)	-16	-27%	?	-14%	7.9µM*	14%
NS(=O)(=O)c1ccc(N=Nc2c(O)[nH]c(=S)[nH]c2=O)cc1	-3	-13%	.	-4%	5.6µM*	-8%
C[N+]1([O-])[C@H]2CC[C@H]1CC(OC(=O)[C@@H](CO)c1ccccc1)C2 (some centres not stated)	.	.	10%[59 µM]	.	.	-6%
COc1ccc(C(=O)Nc2ccc(-c3cc(C(F)(F)F)nn3-c3ccccc3)cc2)cc1OC	.	?	-7%[59 µM]	?	8%	.
C[C@]1(C(=O)O)CCC[C@]2(C)c3cc(O)ccc3CC[C@@H]12	1	-3%	.	1%	-7%	12%
CC1C(=O)OC2C1CC[C@@]1(C)C=CC(=O)[C@@]3(C)O[C@@]213 (some centres not stated)	4	-5%	?	-3%	-8%	6%
O=C(Nc1ccc2oc(-c3cccnc3)nc2c1)c1ccc(-c2cccc(Cl)c2)o1	.	-15%	?	-8%	?	.
CC(=O)Nc1ccc(C2CN(C)CC2C(=O)c2ccc(Cl)cc2)cc1 (configuration not stated)	0	-4%	?	0%	-5%	11%
Cc1cc(/C=C2\C(=O)NC(=S)N(C)C2=O)c(C)n1C1CCCCC1	-1	-11%	?	-1%	?	?
SMILES	Coupling enz	Tau fluor cs	G9a block	Tau FP inhib	Tau fibril ThT	Sfp inh
O=C(N=Nc1c(O)[nH]c(=O)[nH]c1=O)C1COc2ccccc2O1 (configuration not stated)	-29	-11%	45µM*	?	28µM*	?
Cc1ccc2c(c1Cl)NC(C(=O)O)C1CC(Sc3ccccc3[N+](=O)[O-])C(Cl)C21 (configuration not stated)	3	?	.	-3%	.	?
COc1ccc(C(C)=O)cc1CN1CC=C(c2ccccc2)CC1	-2	.	13µM*	.	.	-13%
CN1CCc2c(C#N)c(Cl)nc(Cl)c2C1	-5	-3%	45µM*	-8%	-15%	5%
Cc1cccc(CN2CCN(Cc3ccc(Cl)cc3)CC2)c1	-12	-5%	7.1µM*	4%	-12%	?
CNC(=O)Oc1ccc(C(=O)N2c3ccccc3NC(=O)C2C)cc1 (configuration not stated)	6	.	5%	.	.	6%
COC(=O)[C@@H]1[C@@H](C(=O)OC)C2(c3ccccc3-c3ccccc32)N(c2ccc(Cl)cc2)N1C#N	-5	-15%	5%[59 µM]	?	25µM*	20%
CN(C)C(=O)Nc1ccc(-n2nc(C(C)(C)C)oc2=O)c(Cl)c1	0	.	.	.	.	7%
CN(CC(=O)N[C@H](CO)Cc1ccccc1)C(=O)[C@H](CCS(C)=O)NC(=O)[C@@H](N)Cc1ccc(O)cc1 (some centres not stated)	.	-3%	44%[59 µM]	0%	-2%	15%
CN1C2CC(OC(=O)C(CO)c3ccccc3)CC1C(O)C2 (configuration not stated)	5	4%	-38%[2.33 µM]	3%	8%	-7%
COC1=CC23CCCN2CCc2cc4c(cc2C3C1O)OCO4 (configuration not stated)	1	?	-39%[2.33 µM]	?	35µM*	5%
C=CCc1c(C)[nH]c(=S)c(C#N)c1C	-1	-2%	1.1µM*	-6%	?	10µM*
NC(=NCCC[C@H](N)C(=O)O)N[N+](=O)[O-]	4	-7%	14%[59 µM]	0%	-5%	7%
